High-throughput results from PubChem BioAssay.
GLP1R ag: agonists of human GLP-1 receptor | P43220 | HEK293 GLP-1R CRE-luciferase, luminescence, 4-6 h; cells express a hypersensitive GLP-1R form | Potency, µM (highest dose often 45.6 µM), actives largely listed as activators | hit rate 0.007% among 380,000 | AID 624172
Target sequence (P43220 whole entry, looked up): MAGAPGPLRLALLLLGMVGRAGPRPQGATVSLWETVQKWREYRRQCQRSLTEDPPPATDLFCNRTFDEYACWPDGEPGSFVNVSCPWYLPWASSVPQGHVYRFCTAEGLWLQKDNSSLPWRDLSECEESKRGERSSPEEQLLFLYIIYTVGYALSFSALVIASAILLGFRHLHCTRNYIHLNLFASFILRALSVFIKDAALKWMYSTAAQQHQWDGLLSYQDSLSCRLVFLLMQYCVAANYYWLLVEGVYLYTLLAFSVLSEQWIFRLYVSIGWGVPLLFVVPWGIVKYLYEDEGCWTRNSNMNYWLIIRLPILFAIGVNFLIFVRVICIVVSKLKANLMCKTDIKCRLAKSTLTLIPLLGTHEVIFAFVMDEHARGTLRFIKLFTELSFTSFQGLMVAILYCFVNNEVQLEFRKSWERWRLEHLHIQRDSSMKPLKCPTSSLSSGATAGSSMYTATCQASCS
GLP1R inv ag: inverse agonists of human GLP-1 receptor; HEK293 GLP-1R CRE-luciferase, luminescence, 24 h; GLP-1R form is constitutively active; Potency, µM (titrated, usually from 38.3 µM), hits mostly inhibitors; hit rate 1.6% among 410,000; AID 624417; also: nearly all actives have a fitted effect of over 55% in size
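qHTS in 1536-well format: reporter HEK293 cells expressing constitutive GLP-1R activity in DMEM + 10% Nu serum, 24 hr with compounds at 37 deg C, luminescence read after 12 min with detection reagent.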
HEK293 tox: cytotoxicity counter-screen for GLP-1 receptor inverse agonists. HEK293 cAMP-luciferase reporter cells, luminescence, 24 h. Potency, µM (titrated, usually from 38.3 µM), hits mostly inhibitors. hit rate 0.13% among 410,000. AID 624418;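 also: loss of luciferase light is scored as toxicity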
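A 23 nL compound transfer followed 12 hours of cell culture at 37 deg C; exposure then lasted 24 hr. Luciferase assay detection reagent was dispensed and plates read for luminescence after a 12 min room-temperature wait.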
ClpP mod: qHTS Assay for Activators of ClpP; ATP-dependent Clp protease proteolytic subunit (Bacillus subtilis (strain 168)), P80244; purified B. subtilis ClpP, FRET peptide cleavage, 20 min; Potency, µM (titrated, usually from 57.5 µM); hit rate 1.9% among 340,000; AID 651965, 2013; active = well fitted falling curve with a large enough effect; inconclusive = small, poorly fitted or top-dose-only effect; inactive = no such curve, though single readings can be large or run the other way; also: the source files actives as falling curves though it sought activators and does not explain the sign; nearly all actives have a fitted effect of over 65% in size
Target sequence (P80244 whole entry, looked up): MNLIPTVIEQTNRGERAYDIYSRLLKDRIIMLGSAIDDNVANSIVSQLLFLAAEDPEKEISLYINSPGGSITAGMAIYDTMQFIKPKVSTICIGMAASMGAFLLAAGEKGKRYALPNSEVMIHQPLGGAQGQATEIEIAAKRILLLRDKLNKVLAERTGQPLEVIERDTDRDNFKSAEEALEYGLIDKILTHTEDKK
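Buffer: 100 mM Tris/HCl pH8, 100 mM KCl, 0.05% low protease BSA, 2.5% glycerol, 0.01% Tween-20. ClpP 10 microg/mL final; 20 min RT; delta FRET normalized to ADEP and DMSO controls.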
A number is an active result; . = inactive; ? = inconclusive; / = no result given. Compounds with a hit are over-represented: about 3.2% of the library has one in this group of screens. Unless noted, calls follow the shape of the dose curve; as a rule, active = well fitted curve in the direction sought with a large enough effect; inconclusive = small, poorly fitted or top-dose-only effect, or another doubt; inactive = no such curve, though single readings can be large; an effect the other way counts as inactive or inconclusive.

SMILES	GLP1R ag	GLP1R inv ag	HEK293 tox	ClpP mod
CC(C)N(C(=O)CSc1nc2ccccc2n1Cc1ccccc1)C(C)C	.	?	.	.
COc1cccc(-c2nc3c(c(SCc4ccccc4)n2)Cc2c(CO)cnc(C)c2O3)c1	/	.	.	.
CCC(C(=O)NCCC(C)C)n1ccc2cc(S(=O)(=O)N3CCCCC3)ccc21 (stereo not drawn)	.	7.9µM	.	.
O=C(CCNC(=O)c1ccc(Cl)cc1)Nc1cccc(S(=O)(=O)N2CCCCCC2)c1	.	13µM	.	/
COC(=O)C1C(=O)C2=C(CC1C)NC(C)=C(C(=O)OCc1ccc(OC)cc1)C2c1ccc(C)o1 (stereo not drawn)	.	.	.	.
O=C(NNC(=O)C1CCN(Cc2ccc(F)cc2Cl)CC1)Nc1ccc([N+](=O)[O-])cc1	.	4µM	.	.
Cc1cc(-c2nc3ccccc3s2)ccc1N	.	7.9µM	.	?
Cc1onc(-c2ccccc2Cl)c1C(=O)Nc1nc2c(s1)CCCC2	.	10µM	.	.
O=c1c2oc3ccccc3c2n(Cc2ccccc2)c(=O)n1Cc1ccc2c(c1)OCO2	/	.	.	.
CC1C(=O)CC(c2ccc([N+](=O)[O-])cc2)NC1c1ccc([N+](=O)[O-])cc1 (stereo not drawn)	.	8.91µM	.	/
COc1ccccc1N1C(=O)c2ccccc2NC1C(OC)OC (stereo not drawn)	.	.	.	22.4µM
CCSc1ncc(Cl)c(C(=O)Nc2sc(C(C)=O)c(C)c2C(=O)OC)n1	/	.	.	.
Cc1ccccc1OCC(=O)Nc1ccc2nc(SCC(=O)N(C)c3ccccc3)sc2c1	/	?	.	.
O=C(CCCNC(=O)c1ccc(Cl)cc1)Nc1cccc(S(=O)(=O)N2CCCCC2)c1	.	?	.	.
COc1ccccc1NC(=O)c1cc2c(=O)n(C)c3ccccc3c2n1C	.	.	.	?
COc1ccc(C(=O)/C=C2/C(=O)Nc3ccccc32)c(OC)c1	.	?	10µM	.
O=C1C=CC2(O[C@H](c3ccccc3)[C@@H](c3ccccc3)O2)[C@H](Sc2ccccc2O)C1	.	?	4.47µM	.
O=C(Oc1cccc(Nc2ncnc3ccccc23)c1)c1ccccc1Cl	.	?	?	32µM
CSc1nnc2n(C)c3c(c(=O)n12)C1(CCCC1)Cc1ccccc1-3	.	.	.	28.2µM
CCCNC(=O)c1c(N)n(-c2ccc3c(c2)OCO3)c2nc3ccccc3nc12	.	.	.	.
CCOC(=O)N1CCc2c(sc3c2c(=O)n(Cc2ccccc2)c(=O)n3CC(=O)Nc2ccc(C)cc2C)C1	/	.	.	.
Cc1sc2ccccc2[n+]1CCCC[n+]1c(C)sc2ccccc21	/	/	/	.
CCOC(=O)c1c(CSc2ccccc2)n(C)c2cc(Br)c(OCC(O)CNC(CO)(CO)CO)cc12 (stereo not drawn)	.	8.9µM	?	.
CCOC(=O)c1cc(C(=O)NN)c(C)nc1C	.	.	.	.
S=C(Nc1ccccc1Cl)N(Cc1ccccc1)Cc1ccccn1	.	10µM	?	/
SMILES	GLP1R ag	GLP1R inv ag	HEK293 tox	ClpP mod
Cc1csc2nc3ccccc3c(=O)n12	.	.	.	14.1µM
CN(Cc1ccc(Cl)cc1)C(=O)CNC(=O)C12CC3CC(CC(C3)C1)C2	.	8.91µM	.	.
COc1cc(/C=N/Nc2ccccc2)ccc1O	.	2.5µM	.	/
CCOC(=O)C1=C(C)Nc2sc(C(=O)c3ccc(C)cc3)c(N)c2C1c1ccc(C(=O)OC)cc1 (stereo not drawn)	.	.	.	8.9µM
O=C(CN(C(=O)c1ccccc1Cl)C1CCCCC1)Nc1ccc(Cl)c([N+](=O)[O-])c1	.	4µM	.	.
Cc1ccccc1C(=O)N1CCN(c2ccc(NC(=O)CSc3ccc(Cl)cc3)cc2)CC1	.	7.08µM	.	.
CC1=C(C(=O)Nc2ccccc2)C(c2cccs2)n2nc(SCc3ccccc3F)nc2N1 (stereo not drawn)	.	.	.	.
O=C1OCC(c2ccccc2)=C1c1ccccc1	.	.	.	35.5µM
COc1cccc(CNc2nc(Cl)nc3nc[nH]c23)c1	/	/	/	.
CCOC(=O)c1sc2nc(N3CCOCC3)c3c(c2c1N)CCC3	?	.	.	.
COc1ccc(CNC(=O)c2cc3cc(S(=O)(=O)N4CCCCC4)ccc3n2C)c(OC)c1	/	.	.	?
N#CC1=C(SCC(=O)NC2CC2)NC(=O)C(C#N)C12CCCCC2 (stereo not drawn)	.	.	.	.
COc1cc(CNCCc2ccccc2)ccc1OCC(N)=O	.	.	.	.
C=CCOc1ccc(CN(C)CC(O)COc2ccc(CCC(C)=O)cc2)cc1 (stereo not drawn)	.	11µM	.	/
CN(C)CCNC(=O)C(=O)Nc1ccc2c(c1)N(S(=O)(=O)c1cccs1)CCC2	.	?	4.47µM	.
CCCCC(=O)N(C)c1c(CC)nc2c(OCc3ccc(C(F)(F)F)cc3)cccn12	.	11.2µM	.	.
Cc1cccc(N2CCN(C(=O)c3ccc(CS(=O)c4cccc(Cl)c4)o3)CC2)c1C (stereo not drawn)	/	1µM	?	.
CC(C)CCN(Cc1ccco1)C(=O)Cn1ncc2c([nH]c3ccccc32)c1=O	/	?	.	?
CCOC(=O)c1ccc(NC(=S)N(CCN2CCCCCC2)Cc2ccco2)cc1	.	6.3µM	?	/
Cc1cc(=O)oc2cc(OCC(=O)Nc3ccc(N4CCC(C)CC4)cc3)ccc12	.	.	.	.
N=c1c(C(=O)NCc2ccccc2)cc2c(=O)n3ccccc3nc2n1CCCN1CCOCC1	.	.	.	3.16µM
N#Cc1c(N)oc(-c2ccc3c(c2)OCO3)c1-c1ccc2c(c1)OCO2	.	.	.	14.1µM
COc1ccc(NC(C)C(=O)Nc2ccc(C(C)(C)C)cc2)cc1Cl (stereo not drawn)	.	4.5µM	.	.
O=C(CNC(=O)Cc1ccccc1)NCC(=O)N1CCN(C(c2ccccc2)c2ccccc2)CC1	.	?	.	.
CCOC(=O)CNC(=O)CC(c1cc(OC)c(OC)c(OC)c1)N1Cc2ccccc2C1=O (stereo not drawn)	.	.	.	.
SMILES	GLP1R ag	GLP1R inv ag	HEK293 tox	ClpP mod
Cc1ccc(NC(=O)c2c(C(=O)Nc3ccccc3)sc3nc(C)cc(=O)n23)c(C)c1	/	.	.	.
O=C(CSCc1cnn(-c2ccccc2)c1-n1cccc1)Nc1ccc(F)cc1F	/	?	.	.
COc1ccc(-c2cc(=O)oc3c4c(ccc23)OCN(Cc2cccc(OC)c2)C4)cc1	/	.	.	31.6µM
CCOC(=O)c1c(C)c(C(=O)Nc2ccc3c(c2)OCO3)c(C)n1C	.	.	.	.
Cc1ccccc1CN1CCCN(CC(=O)Nc2c(C)cccc2C)S1(=O)=O	/	.	.	.
COc1ccc2c(c1)c(=O)oc1cc(OCC(=O)N3CCCC(C)C3)ccc12 (stereo not drawn)	.	.	.	?
COC(=O)c1ccc(NC(=S)NC2CC3CCC2C3)cc1 (stereo not drawn)	.	10µM	?	.
O=C(NCCO)c1cccc(-c2cnc3c(Nc4cccc(OC(F)(F)C(F)F)c4)nccn23)c1	.	?	.	.
CCn1c2c(c(=O)n3ncc(C(=O)Nc4cc(Cl)ccc4OC)c13)CN(Cc1ccc(OC)cc1)CC2	/	.	.	32µM
O=C(COC(=O)CC(c1ccccc1)c1ccccc1)NCc1ccc(Cl)cc1	.	11µM	.	.
COc1ccc(CCC(C)NCCc2ccc(Cl)cc2Cl)cc1 (stereo not drawn)	.	10µM	?	.
O=C(NCCc1ccccc1Cl)c1ccc2c(c1)nc1n2CCCCC1	/	12.6µM	.	.
